In the supplement of paper PMC12350171:
Counter-ions that a name gives are not always drawn. A number with no mark means an inactive call.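 The calls were made as follows: active = AUC significantly below DMSO controls by Student t-fit with adjusted P under 0.01; inactive = not significantly reduced.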

Test system: Haemophilus parainfluenzae
Assay: growth AUC normalised to DMSO control (fraction of control); higher = less growth inhibition, active = hit call of the paper
Settings: 20 µM
How it was run: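 Hemin and NAD were added to the medium for Haemophilus parainfluenzae. All pathogens, after two anaerobic passages, were inoculated at a starting OD578 of 0.01 into pre-reduced mGAM plates with 20 μM compound and 1% DMSO under breathable seals, and OD578 was read hourly for 24 h in three biological replicates. AUC of each growth curve was obtained with the trapezoidal rule up to the exponential-to-stationary transition and normalised to DMSO controls from the same plate.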

Going from `C#C[C@]1(O)CC[C@H]2[C@@H]3CCC4=Cc5oncc5C[C@]4(C)[C@H]3CC[C@@]21C` [Danazol] to `CC(=O)O[C@]1(C(C)=O)CC[C@H]2[C@@H]3C=C(C)C4=CC(=O)CC[C@]4(C)[C@H]3CC[C@@]21C` [Megestrol acetate], the “growth AUC normalised to DMSO control” value rises from 0.908 to 1.06.

First: CC(C)(C)NC[C@@H](O)COc1cccc2c1CCCC2=O [(+) Levobunolol hydrochloride]
Second: CCN(CC)C(=O)Nc1ccc(OCC(O)CNC(C)(C)C)c(C(C)=O)c1 (stereo unspecified) [Celiprolol hydrochloride]
The “growth AUC normalised to DMSO control” value of the first is lower: 0.973 for the first, 0.991 for the second.

First: CCOC(=O)C1=C(C)NC(C)=C(C(=O)OC)C1c1cccc(Cl)c1Cl (stereo unspecified) [Felodipine]
Second: NC(=O)OCC(O)COc1ccc(Cl)cc1 (stereo unspecified) [Chlorphensin carbamate]
The “growth AUC normalised to DMSO control” value of the first is lower: 0.863 for the first, 1.01 for the second.

Compared with `CC(=O)OCC(=O)[C@@]1(O)CC[C@H]2[C@@H]3CCC4=CC(=O)CC[C@]4(C)[C@@]3(F)[C@@H](O)C[C@@]21C` [Fludrocortisone acetate], `CC[C@H](C)C(=O)O[C@H]1C[C@@H](C)C=C2C=C[C@H](C)[C@H](CC[C@@H]3C[C@@H](O)CC(=O)O3)[C@H]21` [Lovastatin] is lower in “growth AUC normalised to DMSO control” value: 1.02 for the first, 0.984 for the second.

First: CCSc1ccc2c(c1)N(CCCN1CCN(C)CC1)c1ccccc1S2 [Thiethylperazine maleate]
Second: CCN(CC)CCNC(C(=O)OCCC(C)C)c1ccccc1 (stereo unspecified) [Camylofine chlorhydrate]
The “growth AUC normalised to DMSO control” value of the first is higher: 1.02 for the first, 0.98 for the second.

Compared with `CC(=O)Nc1ccc(OCC(O)CNC(C)C)cc1` (stereo unspecified) [Practolol], `CC(C)NCC(O)COc1ccc(COCCOC(C)C)cc1` (stereo unspecified) [Bisoprolol hemifumarate] is higher in “growth AUC normalised to DMSO control” value: 1.01 for the first, 1.13 for the second.

First: Cc1cn([C@H]2C=C[C@@H](CO)O2)c(=O)[nH]c1=O [Stavudine]
Second: Nc1ccn([C@H]2CC[C@@H](CO)O2)c(=O)n1 [Zalcitabine]
The “growth AUC normalised to DMSO control” value of the first is lower: 1.02 for the first, 1.06 for the second.

First: N=C(N)NC(=O)c1nc(Cl)c(N)nc1N [Amiloride hydrochloride dihydrate]
Second: CC(C)(C)NCC(O)c1cc(O)cc(O)c1 (stereo unspecified) [Terbutaline hemisulfate]
The “growth AUC normalised to DMSO control” value of the first is lower: 1.03 for the first, 1.06 for the second.
